{"source": "PubChem BioAssay AID588855", "about": "(National Center for Advancing Translational Sciences (NCATS), 2011)", "note": "Where “and” joins values, the source holds several entries; their conditions need not be identical. Equal values may be shown once. The campaign covered roughly 410,000 compounds. About 5,000 (1.2%) were called active. Roughly 13% stayed inconclusive and do not appear here. Calls come from the whole dose curve; as a rule, active = well fitted inhibition curve with a large enough effect; inconclusive = small, poorly fitted or top-dose-only effect; inactive = no such curve, though single readings can be large or run the other way. Many of the other results were omitted from the sample, so actives are more common in it than they were. % is set by controls: 0 for no effect and ±100 for the full control effect; potency is the fitted concentration of half-maximal effect."}
{"assay": "qHTS for Inhibitors of TGF-b; note: nearly all actives have a fitted effect of over 65% in size", "details": "HepG2 CAGA-GFP TGF-b/SMAD3 reporter, GFP fluorescence, 18 h, TGF-beta stimulated, 500 pg/mL final; series mostly up to 46.1 µM; activity, negative = inhibition: at the top concentration", "method_in_brief": "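HEPG2 CAGA-GFP cells (1000/well, DMEM with 1% FBS) were pre-incubated 2 h at 37 degrees C, given compound by pin tool, then stimulated with TGF-beta at 500 pg/mL final for 18 h before per-cell GFP fluorescence imaging.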"}
{"smiles": "Cc1cc2c(cc1C)N1C(=O)c3cc4ccccc4cc3NC(=O)C1C(=O)N2", "note": "(stereo unspecified)", "Potency": "12.6 µM (active)"}
{"smiles": "CC(C)N(C(=O)[C@H]1C[C@H](CC(=O)NC(C)(C)C)C(=O)N2CCc3c([nH]c4ccc(Cl)cc34)[C@]12C)C(C)C", "Potency": "11.2 µM (active)"}
{"smiles": "Cc1csc[n+]1CCC1CCCCC1", "activity, negative = inhibition": "0.0338% (inactive)"}
{"smiles": "CC(=O)c1ccc[n+](C(C)CCC(C)[n+]2cccc(C(C)=O)c2)c1", "note": "(stereo unspecified)", "Potency": "inactive"}
{"smiles": "CCN([C@H](CO)C(C)C)S(=O)(=O)c1ccccc1Br", "activity, negative = inhibition": "-5.37% (inactive)"}
{"smiles": "O=[N+]([O-])c1ccccc1S(=O)(=O)Nc1cccc2cccnc12", "Potency": "1.26 µM (active) and 6.31 µM (active)"}
{"smiles": "COc1ccc(-c2onc(C)c2-c2ccc3c(c2)OCCO3)c(O)c1", "Potency": "15.8 µM (active)"}
{"smiles": "Cc1nc2sc(C)c(C)n2c(=O)c1S(=O)(=O)NCCc1ccc(Cl)cc1", "activity, negative = inhibition": "-6.27% (inactive)"}
{"smiles": "Oc1c(C(c2ccccn2)N2CCOCC2)ccc2cccnc12", "note": "(stereo unspecified)", "Potency": "3.98 µM (active)"}
{"smiles": "CC(C)Oc1ccc(NC(=O)c2cc3ccccc3o2)cc1", "activity, negative = inhibition": "-3.52% (inactive)"}
{"smiles": "O=S(=O)(NCc1ccccn1)c1ccc(Br)s1", "activity, negative = inhibition": "14.4% (inactive)"}
{"smiles": "COc1ccc(Br)cc1C1CC(=O)Nc2c1c(C)nn2-c1nc(C)cc(C)n1", "note": "(stereo unspecified)", "activity, negative = inhibition": "-3.57% (inactive)"}
{"smiles": "CCN(CC)S(=O)(=O)c1cc(C(=O)Nc2cc(S(=O)(=O)N3CCOCC3)ccc2N2CCCC2)ccc1F", "activity, negative = inhibition": "-17.7% (inactive)"}
{"smiles": "CNC(=O)c1csc(-c2ccccc2)n1", "activity, negative = inhibition": "7.68% (inactive)"}
{"smiles": "Cc1cccc(OCC(=O)N(Cc2ccc(C(C)C)cc2)Cc2ccco2)c1C", "activity, negative = inhibition": "-18.9% (inactive)"}
{"smiles": "COc1ccccc1N1CCN(c2ncnc3onc(-c4ccc(F)cc4)c23)CC1", "activity, negative = inhibition": "-2.19% (inactive)"}
{"smiles": "CC(=O)c1ccc(-c2cnc3c(NC=O)cc(-c4cccc(NS(C)(=O)=O)c4)cn23)cc1", "Potency": "7.08 µM (active)"}
{"smiles": "COC(=O)c1cnn(-c2ccc(C(=O)Nc3ccc(OC(F)(F)F)cc3)cc2)c1N", "activity, negative = inhibition": "-19.7% (inactive)"}
{"smiles": "CCOc1ccc(NC(=O)c2cnn(-c3ccccc3)c2-n2cccc2)cc1", "activity, negative = inhibition": "-1.27% (inactive)"}
{"smiles": "O=C(Nc1nc2ccc(F)cc2s1)c1nc(SCc2ccccc2F)ncc1Cl", "activity, negative = inhibition": "-1.74% (inactive)"}
{"smiles": "O=C(O)C1=C/C(=C/C=[N+]2c3cc(O)c(O[C@H]4OC(CO)[C@@H](O)[C@@H](O)[C@@H]4O)cc3C[C@@H]2C(=O)[O-])C[C@H](C(=O)O)N1", "note": "(stereo partly specified)", "activity, negative = inhibition": "-20.6% (inactive)"}
{"smiles": "COc1ccc(NC(=O)C2CCCN(S(=O)(=O)c3c(C)[nH]c(=O)[nH]c3=O)C2)c(OC)c1", "note": "(stereo unspecified)", "activity, negative = inhibition": "-24.4% (inactive)"}
{"smiles": "COc1cc2nc(C#Cc3nc4cc(OC)c(OC)cc4[nH]3)[nH]c2cc1OC", "activity, negative = inhibition": "-3.4% (inactive)"}
{"smiles": "CCS(=O)(=O)c1ncc(N(Cc2ccc(F)cc2)Cc2ccco2)c(C(=O)Nc2cc(C)ccc2C)n1", "activity, negative = inhibition": "1.57% (inactive)"}
{"smiles": "O=C(NCCCN1CCN(c2cccc(Cl)c2)CC1)c1nnc(Cc2ccc(F)cc2Cl)o1", "Potency": "10 µM (active)"}
{"smiles": "Cc1ccc(NC(=O)CN2C(=O)CC(C)Sc3ccccc32)c(C)c1", "note": "(stereo unspecified)", "activity, negative = inhibition": "18.1% (inactive)"}
{"smiles": "CN(N=O)c1ccc(C=C2c3ccccc3-c3ccccc32)cc1", "activity, negative = inhibition": "15.6% (inactive)"}
{"smiles": "CCN(CC)/[N+]([O-])=N/OCOC(=O)Cc1c(C)n(C(=O)c2ccc(Cl)cc2)c2ccc(OC)cc12", "activity, negative = inhibition": "-15.9% (inactive)"}
{"smiles": "CCCCN(CC)CCCNC(=O)c1nn(C)c2c1CSc1ccccc1-2", "activity, negative = inhibition": "-0.617% (inactive)"}
{"smiles": "CC(=O)c1cccc(-c2cnc3c(NC=O)cc(-c4ccc(N(C)C)cc4)cn23)c1", "Potency": "4.47 µM (active)"}
{"smiles": "CCS(=O)(=O)Nc1cccc(-c2cc(-c3ccccc3)c3cc(C)ccc3n2)c1", "activity, negative = inhibition": "0% (inactive)"}
{"smiles": "O=C(CC1Oc2ccc(Cl)cc2NC1=O)NCc1ccccc1", "note": "(stereo unspecified)", "activity, negative = inhibition": "-15.2% (inactive)"}
{"smiles": "Cc1ccc(CNC(=O)CSc2c(C)cnc3c2c(=O)n(C)c(=O)n3C)cc1", "activity, negative = inhibition": "3.08% (inactive)"}
{"smiles": "COc1ccc(OC)c(-n2nnc3c(sc4nc(C)c(Br)c(C)c43)c2=O)c1", "activity, negative = inhibition": "1.82% (inactive)"}
{"smiles": "O=C(Nc1cccc(F)c1)NC1CCCCCCC1", "activity, negative = inhibition": "0% (inactive)"}
{"smiles": "Brc1cccc[n+]1Cc1cccc(C[n+]2ccccc2Br)c1", "activity, negative = inhibition": "1.8% (inactive)"}
{"smiles": "CCN(CC)CCNC(=O)Cn1ncc2c3ccccc3n(Cc3ccccc3C)c2c1=O", "Potency": "14.1 µM (active)"}
{"smiles": "O=C1NC[C@@H](Cc2ccc(O)cc2)N(CCc2cccc(F)c2)C1=O", "activity, negative = inhibition": "19% (inactive)"}
{"smiles": "CC(C)CNc1ncnc2c1nnn2C", "activity, negative = inhibition": "-15.1% (inactive)"}
{"smiles": "Cc1ccc(N2CC(NC(=O)Cc3cccs3)CC2=O)cc1", "note": "(stereo unspecified)", "activity, negative = inhibition": "-7.03% (inactive)"}
{"smiles": "O=C(CSc1nc2nccnc2c(=O)n1CCc1c[nH]c2ccccc12)Nc1ccccc1F", "activity, negative = inhibition": "-19.6% (inactive)"}
{"smiles": "Cc1ccc(-n2c(SCC(=O)N/N=C/C=C/c3ccccc3[N+](=O)[O-])nc3ccccc3c2=O)cc1", "Potency": "inactive"}
{"smiles": "Cc1cc(-c2ccc(C)c(S(=O)(=O)N3c4ccccc4CC3C)c2)on1", "note": "(stereo unspecified)", "activity, negative = inhibition": "0% (inactive)"}
{"smiles": "CCCCCCCNc1ccc(/C=C/c2ccnc3ccccc23)cc1", "activity, negative = inhibition": "-2.79% (inactive)"}
{"smiles": "Cc1nn(-c2ccccc2)c(C)c1/C=N/NC(=O)CSc1nc2ccccc2c(=O)n1-c1ccccc1", "Potency": "3.98 µM (active)"}
{"smiles": "CC(C)c1cc(C(=O)NC2CCCCCC2)c2ccccc2n1", "activity, negative = inhibition": "-0.515% (inactive)"}
{"smiles": "COc1ccc(NC(=O)CN2C(=O)NC(C)(c3ccccc3)C2=O)cn1", "note": "(stereo unspecified)", "activity, negative = inhibition": "4.02% (inactive)"}
{"smiles": "SCc1nc2ccc(Cl)cc2[nH]1", "activity, negative = inhibition": "-2.28% (inactive)"}
{"smiles": "Cc1cccc(CC(=O)Nc2cccc(-c3cn4cccnc4n3)c2)c1", "activity, negative = inhibition": "-7.3% (inactive)"}
{"smiles": "COc1cccc(CNC(=O)c2cccnc2Sc2ccc(Cl)cc2)c1", "activity, negative = inhibition": "0% (inactive)"}
{"smiles": "Cc1cccc(NC(=O)C2CCCN(C(=O)NCc3ccccc3)C2)c1C", "note": "(stereo unspecified)", "activity, negative = inhibition": "-10.4% (inactive)"}
